Screening data deposited in PubChem BioAssay by several laboratories.
A selection: hits, their analogues and other compounds. The true share with any hit is near 4.4%.
tim23-1 inh: tim23-1 yeast growth inhibition | S. cerevisiae tim23-1 growth, BacTiter-Glo luminescence, 24 h | inhibition, % at 20 µM | 1.3% of 330,000 active | AID 463212;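 active means growth inhibition of the mutant yeast at or above 50%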;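 further: temperature-sensitive mutant grown at 25 °C; plate controls were DMSO-treated mutant yeast for no effect and medium wells lacking yeast for full effect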
PfHsp90 yeast 2: inhibits growth of yeast expressing Plasmodium falciparum Hsp90. S. cerevisiae expressing PfHsp90, BacTiter-Glo ATP, 48 h; yeast lacking PDR1 and PDR3 efflux regulators. inhibition, % at 9.4 µM. 0.32% of 310,000 active;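 active means every replicate shows inhibition above about 80%, whatever the replicate mean, limit read from the data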;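 further: 0% = DMSO neutral controls and 100% = 20 µM radicicol positive controls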
SUMO Mot1 rescue: inhibitors of SUMOylation pathway: yeast Mot1-301 growth rescue; AID 2716; S. cerevisiae Mot1-301 growth rescue, ATP luminescence, 38.5C; percent above DMSO median, 100 means doubled; 1% of 320,000 active; growth rescue, % at 18.8 µM;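 active means every valid replicate shows activation above 250% relative to neutral control wells; inactive means the rest, any valid replicate at or below 250%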;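 further: OY570 slx delta 5 strain wells were the positive control but not used for scaling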
TIM10 inh: growth inhibitors of TIM10 yeast strain; inhibition, % at 10 µM; AID 463195; 1.4% of 330,000 active; S. cerevisiae TIM10 strain growth, BacTiter-Glo luminescence, 24 h;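 active means inhibition of 40% or more at the single tested concentration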;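 further: wild-type TIM10 isogenic control strain grown at permissive 25 °C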
tim10-1 inh: inhibits growth of tim10-1 mutant yeast; 2.2% of 330,000 active; S. cerevisiae tim10-1 ts strain growth, BacTiter-Glo, 24 h; inhibition, % at 20 µM;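 active means inhibition of at least 40%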;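 further: mutant grown at 25 °C; 0% = DMSO wells with yeast and 100% = wells holding no yeast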
Mot1 SUMO dose: yeast SUMO pathway inhibition in dose response. shares compounds with SUMO Mot1 rescue. S. cerevisiae Mot1-301 galactose growth, ATP luminescence, 24 h; -100 = growth of slx-deleted rescue strain. growth activity, percent, % at 42 µM. 2,300 tested, under 10 active;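 active means Signal drops as the depositor expects, and the fitted half-maximal dose is no more than ten times the top valid tested dose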;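 further: more negative values mean stronger growth rescue toward the control strain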
Starred values were filed as active, the others as inactive; nt = not tested or not shown; + = active, no number; [ ] = another dose, or the depositor's remark.

SMILES	tim23-1 inh	PfHsp90 yeast 2	SUMO Mot1 rescue	TIM10 inh	tim10-1 inh	Mot1 SUMO dose
CN(Cc1ccc(C(C)(C)C)cc1)C(=O)C1CSC2(C)CCC(=O)N12 (centres undefined)	33	-4	-21	22	36	nt
O=S(=O)(Cc1ccccc1)N1CCN(c2ncccn2)CC1	13	-63	399*	2	2	0
COc1cc(/C=N/NC2=NS(=O)(=O)c3ccccc32)cc(OC)c1OC	-1	-31	630*	10	-8	0
COC(=O)C1=C(C)N(c2ccccc2)/C(=C/c2ccco2)C1=O	28	3	-4	22	4	nt
O=S(=O)(NC1CC1)c1ccc(Cl)cc1F	6	25	-22	9	0	nt
CC[C@]12c3[nH]c4cc(CCC(=O)N(C)C)ccc4c3CCN1C(=O)[C@@H](CC(=O)NC(C)(C)C)C[C@@H]2C(=O)N1CCN(C(=O)C2CC2)CC1	26	-20	nt	-4	9	nt
CC(NC(=O)C(=O)NCCN1CCN(C(=O)c2ccccc2Br)CC1)c1ccccc1 (centres undefined)	7	21	48	-4	-2	nt
CC(=O)c1ccc(Nc2cc(C)nc3ccccc23)cc1	-4	-7	574*	20	-4	0
CNC(=S)NNC(=O)c1ccc(=O)n(Cc2cccc(C(F)(F)F)c2)c1	-9	4	-13	2	-10	nt
O=C(Nc1cc(C(F)(F)F)ccc1N1CCOCC1)c1cn2ccccc2n1	15	nt	-2	4	4	nt
CCn1c(C)c(C(C)=O)c(N2CCN(c3ccc(F)cc3)CC2)nc1=S	5	-5	917*	-2	13	0
O=C(O)c1cn(Cc2cccnc2)c(=O)c2ccccc12	-1	nt	-16	-1	11	nt
CCOc1ncccc1C(=O)Nc1ccc(OC)c(S(=O)(=O)N2CCOCC2)c1	16	nt	nt	5	13	nt
COc1ccc(NC(=O)CN(C)C(=O)/C=C/c2cn(-c3ccccc3)nc2-c2ccc(C)cc2)cc1	28	-17	515*	20	23	0
CSCCC(NC(=O)c1ccccc1Br)C(=O)N1CCN(C/C=C/c2ccccc2)CC1 (centres undefined)	nt	5	nt	nt	nt	nt
O=C(CCC(=O)OCC(=O)c1ccc(Br)cc1)Nc1cccc2cccnc12	12	3	429*	1	6	0
COc1ccc2c(c1)OC[C@H]1[C@H]2N2C(=O)c3cc(F)ccc3NC(=O)[C@@]2(C)[C@H]1c1ccccc1	38	-11	+	14	8	0
O=C(CSc1nc(O)cc(=O)n1-c1ccccc1)NC1CCCCC1	13	2	584*	9	2	0
CC(C)n1cc(CN2CCCC(CNS(=O)(=O)c3cccc4cccnc34)C2)cn1 (centres undefined)	-12	14	26	4	-12	nt
Cc1cccc(OCCC(=O)Nc2ccc(F)c(F)c2)c1	18	-12	380*	-13	7	0
COc1ccc(C2CC(c3cccs3)=NN2C(=O)c2ccccc2)cc1OC (centres undefined)	29	-15	424*	16	20	1
CCOc1ccc(CCNC(=O)COC(=O)c2cccc(OC)c2O)cc1OCC	5	3	541*	-1	8	0
CNC(=O)COC(=O)c1ccccc1NC(=O)c1ccco1	7	10	-11	-2	7	nt
CCOC(=O)c1c(CN2CCCCC2)n(C)c2cc(Br)c(O)c(CN(C)C)c12	11	0	472*	5	27	0
O=C(NC(=S)Nc1ccccc1N1CCN(C(=O)c2ccccc2)CC1)c1ccccc1F	33	-68	1	25	29	nt
SMILES	tim23-1 inh	PfHsp90 yeast 2	SUMO Mot1 rescue	TIM10 inh	tim10-1 inh	Mot1 SUMO dose
CC(C)(C)c1csc(NC(=O)c2ccncc2)n1	18	11	-13	-16	1	nt
CC(=O)NC(CC(C)C)C(=O)NC(CO)C(=O)NC(CCC(=O)O)C(=O)NC(C)C(=O)NC(CC(C)C)C(N)=O (centres undefined)	6	20	782*	-8	-18	0
CC1CCN(CCCCOc2ccc(F)cc2)CC1	5	3	548*	-8	-9	0
CCOc1ccc(NC(=O)Nc2ccc3nsnc3c2)cc1	-9	6	+	-3	-3	1
C(=N\Nc1ccc2nncn2n1)/c1ccccn1	-12	-2	499*	12	-10	0
COc1cc(C)ccc1OCCCOc1ccccc1Br	17	-7	+	8	18	0
COc1ccc(S(=O)(=O)N(C)CC(=O)NCc2ccccn2)cc1	-6	-46	0	-24	-13	nt
CCCN(CC1CC1)C(=O)COc1ccccc1C(=O)NCc1ccccc1	22	11	802*	12	28	1
CC1=Nc2ccc(C)cc2N(Cc2ccccc2)C(=O)C1	18	3	629*	6	20	0
CS(=O)(=O)N(CC(=O)N1CCN(c2ccccc2F)CC1)C1CCCCC1	4	-2	680*	3	5	0
O=C(C1CCCN(Cc2ccc([N+](=O)[O-])cc2)C1)N1CCCCC1 (centres undefined)	22	21	16	10	-8	nt
COc1cc2c(cc1OC)CN(C(=O)Cc1c(F)cccc1Cl)CC2	19	-21	475*	9	-5	1
COc1ccccc1NC(=O)C1=C(C)NC(=O)NC1c1ccccc1[N+](=O)[O-] (centres undefined)	16	-8	-2	19	13	nt
O=c1nc(-c2ccccc2)cn[nH]1	4	-4	570*	-4	4	0
COc1ccc(NC(=O)CSc2nc3ccccc3c(=O)n2CCCO)cn1	-2	14	-10	9	16	nt
COc1cc2c(cc1OC)C(c1cccc(OC)c1OC)CC(=O)N2 (centres undefined)	7	-16	4	-7	12	nt
COc1ccc2c(c1)/C(=C/c1cc(OC)c(OC)c(OC)c1)C(=O)N2	nt	-7	nt	nt	nt	nt
CC(C)c1ccc(N=c2c([N+](=O)[O-])nn(-c3ccc4c(c3)OCCO4)n2O)cc1	30	3	12	24	22	nt
Cc1cccc(NC(=O)[C@@H]2CCCN2S(=O)(=O)c2ccc(Cl)cc2)c1	15	-17	-7	11	10	nt
COc1ccc(C(=O)O)cc1S(=O)(=O)NCCN(C)C	0	-5	824*	-3	-7	0
COc1ccccc1/C=C/C(=O)N1CCc2cc(OC)c(OC)cc2C1C (centres undefined)	40	3	389*	21	32	0
CCOC(=O)CSc1cc(C)nc2ccc(OC)cc12	21	-34	476*	10	22	0
